TLR9-MyD88 block – inhibitors of human TLR9-MyD88 binding | Q9NR96+Q99836 | CHO BLA complementation TLR9-MyD88, CCF4 FRET ratio | inhibition, % at 4.98 µM | actives 0.21% (n = 340,000) | AID 504734;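 active = inhibition above the mean over all tested compounds plus 3 SD, cut at about 21% in these data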
TLR4-MyD88 BLA – TLR4-MyD88 interaction inhibition in cells; O00206+Q99836; HeLa CL3-4 TLR4/MyD88 BLA complementation, FRET ratio; inhibition, % at 8.4 µM; actives 0.18% (n = 200,000); AID 861; in the data active = inhibition above about 25%
rCAG binder – molecules binding r(CAG) RNA repeats; inhibition, % at 3 µM; actives 1.3% (n = 370,000); r(CAG) RNA repeat, TO-PRO-1 dye displacement fluorescence;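 active = inhibition above the plate cutoff, the mean of all test compounds on that plate plus 3 SD, cut at about 35% in these data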;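 note: higher means more dye released from RNA so lower well fluorescence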
PRMT1 inh – blocks human protein arginine methyltransferase 1; Q99873; recombinant PRMT1, activity-based probe fluorescence polarization; inhibition, % at 2.79 µM; actives 1.3% (n = 370,000);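 active = inhibition above about 21% made by adding two undisclosed values, limit read from the data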
NOD2 RIPK2 PPI – NOD2-RIPK2 protein interaction inhibition; O43353; CHO BLA complementation NOD2-RIPK2, CCF4 ratio; inhibition, % at 4.98 µM; actives 0.38% (n = 360,000); AID 624267; in the data active = inhibition above about 21%
Target sequence (O43353 whole entry, looked up): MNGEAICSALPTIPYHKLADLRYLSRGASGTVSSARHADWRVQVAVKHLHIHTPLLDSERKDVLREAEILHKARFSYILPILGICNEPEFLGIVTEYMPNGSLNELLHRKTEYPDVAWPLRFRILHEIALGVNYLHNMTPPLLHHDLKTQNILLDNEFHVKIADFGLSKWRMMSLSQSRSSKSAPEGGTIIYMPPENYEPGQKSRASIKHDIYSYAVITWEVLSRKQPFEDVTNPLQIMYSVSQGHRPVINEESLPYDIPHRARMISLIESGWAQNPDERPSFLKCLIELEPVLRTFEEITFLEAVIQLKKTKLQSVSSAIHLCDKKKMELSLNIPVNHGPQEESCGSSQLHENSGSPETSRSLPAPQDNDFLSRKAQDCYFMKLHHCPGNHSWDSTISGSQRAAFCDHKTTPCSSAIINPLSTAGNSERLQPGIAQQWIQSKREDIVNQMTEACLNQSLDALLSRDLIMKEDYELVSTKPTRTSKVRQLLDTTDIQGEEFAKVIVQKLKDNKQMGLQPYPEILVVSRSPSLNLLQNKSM
ABHD5 PLIN5 PPI – ABHD5-PLIN5 protein interaction inhibition; Q00G26+Q8WTS1; Split G. princeps luciferase complementation, luminescence, 4 h; inhibition, % at 4 µM; actives 0.78% (n = 360,000); AID 602281;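 active = inhibition above the mean inhibition across every tested compound plus 3 SD, cut at about 22% in these data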
rCAG binder conf – r(CAG) RNA repeat binding, confirmation; shares compounds with rCAG binder; TO-PRO-1 dye displacement fluorescence; inhibition, % at 3 µM; actives 70% (n = 4,300); AID 652065;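 active = inhibition above a per-plate cutoff, the mean inhibition of sample wells plus 3 SD, cut at about 35% in these data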;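 note: loss of TO-PRO-1 fluorescence as compound displaces dye from 1x1 AA loop RNA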
DNA CAG counter – disrupts DNA CAG TO-PRO-1 complex, flagging rCAG hits; shares compounds with rCAG binder; d(CAG) DNA oligo TO-PRO-1 dye displacement, fluorescence; inhibition, % at 3 µM; actives 94% (n = 4,300); AID 652068;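 active = inhibition above its plate's cutoff, the mean test-well inhibition plus 3 SD, cut at about 4.8% in these data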;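 note: hits displace the dye from DNA and so lower well fluorescence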
dCAG dye DR – disrupts DNA CAG TO-PRO-1 complex in dose response; shares compounds with rCAG binder; DNA CAG/GTC duplex TO-PRO-1 dye displacement fluorescence; IC50, µM; actives 20% (n = 250); in the data active = IC50 below about 10 µM
Large screens that a line does not name were inactive (follow-up assays come after a bar, where shown). This is a sample that favours compounds with a hit; in the whole collection about 3.3% have one here.

O=[N+]([O-])c1ccc(S(=O)(=O)Nc2ccc(-c3ccccc3)cc2)cc1	rCAG binder 45 (no result: TLR4-MyD88 BLA) | rCAG binder conf 35 | DNA CAG counter 8.7
CCN(CC)S(=O)(=O)c1ccc(NC(=O)COC(=O)c2cc(S(=O)(=O)Nc3ccc(OC)cc3)ccc2O)cc1	rCAG binder 36 | rCAG binder conf 61 | DNA CAG counter 26
Cc1ccc(NS(=O)(=O)c2cccc(C(=O)NC3CCN(Cc4ccccc4)CC3)c2)cc1	none (no result: TLR4-MyD88 BLA)
CCOC(=O)c1sc(NC(=O)CSc2n[nH]c(-c3ccccc3)n2)c(C#N)c1C	rCAG binder 60 | rCAG binder conf 56 | DNA CAG counter 19
COCCNC(=O)Cc1ccc(Br)cc1	none
O=C1NC(c2ccc(Cl)c([N+](=O)[O-])c2)Nc2ccccc21 (centres undefined)	none
Cc1ccc(S(=O)(=O)NC(=O)C2(C)CCN2C(=O)C2(c3ccc(Cl)cc3)CC2)cc1 (centres undefined)	rCAG binder 57 (no result: TLR9-MyD88 block, TLR4-MyD88 BLA) | rCAG binder conf inactive | DNA CAG counter 5.7
O=C(COC(=O)c1cc(S(=O)(=O)N2CCCC2)ccc1O)Nc1ccc(SC(F)F)cc1	rCAG binder 45 (no result: TLR4-MyD88 BLA) | rCAG binder conf 40 | DNA CAG counter 11
Cc1nn(-c2ccccc2)c(Cl)c1/C=C1\SC(=S)NC1=O	rCAG binder 65 | rCAG binder conf 64 | DNA CAG counter 18
Cc1ccc(-n2c(SCC(=O)O)nc3c(sc(=S)n3-c3ccc(C)c(C)c3)c2=O)cc1	rCAG binder 51.1 (no result: TLR4-MyD88 BLA) | rCAG binder conf 42.0 | DNA CAG counter 13.8
CCOc1ccc(NS(=O)(=O)c2ccc(Cl)c(N=Nc3c(O)[nH]c(=S)[nH]c3=O)c2)cc1Br	rCAG binder 93 (no result: TLR4-MyD88 BLA) | rCAG binder conf 93 | DNA CAG counter 66
O=C(O)c1ccccc1-c1ccccc1C(=O)Nc1ccc(-c2nc3cc(Cl)ccc3o2)cc1	rCAG binder 71 (no result: TLR4-MyD88 BLA) | rCAG binder conf 85 | DNA CAG counter 54
COC(=O)[C@@]1(Cc2ccc(F)cc2)[C@H]2c3cc(C(=O)N(C)C)n(CCF)c3C[C@H]2CN1C(=O)c1ccccc1	none (no result: TLR9-MyD88 block, TLR4-MyD88 BLA)
COc1ccc(/C=C2/C(=O)N(c3nc4ccccc4s3)N=C2CSc2ccc(Cl)cc2)cc1	rCAG binder 71 | rCAG binder conf 72 | DNA CAG counter 51
COc1ccccc1NS(=O)(=O)c1cccc(NC(=O)Nc2cccc(Cl)c2)c1	rCAG binder 35 | rCAG binder conf inactive | DNA CAG counter 13
COc1ccc(/C=N/NC(=S)Nc2ccccc2[N+](=O)[O-])cc1O	rCAG binder 38.5 | rCAG binder conf inactive | DNA CAG counter 11.3
CCCCCOc1ccc(C2C(C(=O)c3ccc(C)o3)=C(O)C(=O)N2c2cc(C)on2)cc1 (centres undefined)	rCAG binder 36.2 (no result: TLR4-MyD88 BLA) | rCAG binder conf 49.5 | DNA CAG counter 15.2
CC(C)(C)c1ccc(S(=O)(=O)NC(=O)C2(C)CCN2C(=O)c2cccc3ccccc23)cc1 (centres undefined)	rCAG binder 57 (no result: TLR9-MyD88 block, TLR4-MyD88 BLA) | rCAG binder conf 52 | DNA CAG counter 16
O=[N+]([O-])c1cc(/C=N/NC(=S)Nc2ccccc2Cl)ccc1Cl	none
COc1ccc(Br)c(/C=N/NC(=O)COc2ccc(-c3ccccc3)cc2)c1	none
CCOc1cc(/C=C2/SC(=S)N(CC(=O)O)C2=O)ccc1OC(=O)c1cccs1	rCAG binder 58 (no result: TLR4-MyD88 BLA) | rCAG binder conf 71 | DNA CAG counter 30 | dCAG dye DR inactive
C=CCn1c(SCc2c(C)noc2C)nc2sc3c(c2c1=O)CCCCC3	rCAG binder 40.3 | rCAG binder conf inactive | DNA CAG counter 4.7
Cc1nc2ccc(S(=O)(=O)Nc3ccc(-c4nc5cccnc5s4)cc3)cc2s1	rCAG binder 53 | rCAG binder conf 42 | DNA CAG counter 12
CN(C)c1ccc(-c2noc(C3CCN(S(=O)(=O)c4cccc(C(=O)O)c4)CC3)n2)cc1	rCAG binder 65 | rCAG binder conf 68 | DNA CAG counter 32
O=C(O)CCCNC(=O)Cc1ccccc1	none (no result: TLR4-MyD88 BLA)
CCc1ccccc1NC(=S)N(CCCN1CCOCC1)Cc1cccs1	none
COc1ccccc1NS(=O)(=O)c1ccc(C)c(NS(=O)(=O)c2cc(C(=O)O)cc(C)c2C)c1	rCAG binder 42 (no result: TLR4-MyD88 BLA) | rCAG binder conf inactive | DNA CAG counter 7.3
Oc1c(N=Nc2nn[nH]n2)ccc2ccccc12	rCAG binder 47, PRMT1 inh 35 (no result: TLR9-MyD88 block, TLR4-MyD88 BLA) | rCAG binder conf 61 | DNA CAG counter 30
CC1(C(=O)NS(=O)(=O)Cc2ccccc2)CCN1C(=O)C1(c2ccc(Cl)cc2)CCC1 (centres undefined)	rCAG binder 41 (no result: TLR9-MyD88 block, TLR4-MyD88 BLA) | rCAG binder conf inactive | DNA CAG counter 6.7
Cc1cc(C(=O)O[C@H]2CCC[C@@]3(C(=O)N(Cc4ccccc4)c4ccccc43)[C@H]2NC(=O)CCc2ccccc2)no1	none (no result: TLR9-MyD88 block, TLR4-MyD88 BLA, NOD2 RIPK2 PPI, ABHD5 PLIN5 PPI)
O=C(CN1C(=O)c2ccccc2C1=O)Nc1ccccc1	none (no result: TLR4-MyD88 BLA)
CCCCN1CC(COCc2ccccc2)Oc2cccc(OCCN3C(=O)[C@@H]4[C@H](C3=O)C3C=C[C@H]4C3)c2S1(=O)=O (some centres undefined)	none (no result: TLR4-MyD88 BLA)
COc1ccc(C2C(C(C)=O)=C(O)C(=O)N2c2nc3ccccc3s2)cc1OC (centres undefined)	none
O=C1NN(c2cccc(Br)c2)C(=O)/C1=C\c1ccc(O)cc1	rCAG binder 72 (no result: TLR4-MyD88 BLA) | rCAG binder conf inactive | DNA CAG counter 11
O=S(=O)(Nc1ncnc2scc(-c3ccc(F)cc3)c12)c1cc(F)ccc1F	rCAG binder 54 (no result: TLR4-MyD88 BLA) | rCAG binder conf 55 | DNA CAG counter 20
O=C(NCC1CCCO1)c1ccc(NC(=O)c2cccc([N+](=O)[O-])c2)cc1 (centres undefined)	none (no result: TLR4-MyD88 BLA)
COC(=O)c1sc(-c2ccc(Cl)cc2)cc1NC(=O)c1ccccc1C(=O)O	rCAG binder 71 (no result: TLR4-MyD88 BLA) | rCAG binder conf 80 | DNA CAG counter 46
COc1ccc(NC(=O)COC(=O)c2ccccc2SCC(=O)N2CCCC2)cc1	none (no result: TLR4-MyD88 BLA)
O=C(NCC1CCCO1)c1cc2cc(Cl)ccc2[nH]1 (centres undefined)	none (no result: TLR4-MyD88 BLA)
O=C(O)c1ccccc1NC(c1ccccc1)c1ccc(Cl)cc1 (centres undefined)	rCAG binder 58 (no result: TLR4-MyD88 BLA) | rCAG binder conf 54 | DNA CAG counter 11 | dCAG dye DR inactive
CCOC(=O)N1CCc2c(sc(NC(=O)CN3CCN(C)CC3)c2C(=O)Nc2ccccc2)C1	none

High-throughput results: PubChem, The Scripps Research Institute Molecular Screening Center
